Results reported in PubChem BioAssay AID624296 (National Center for Advancing Translational Sciences (NCATS), 2012).
Among all 350,000 compounds or so, about 9,900 (2.8%) were called active. Inconclusive results (about 15%) are left out. What follows is part of a selection rich in actives, with near analogues and random picks from the rest. Entries that show only a call come without a potency. Values without a mark were called inactive. Calls come from the whole dose curve; as a rule, active = well fitted activation curve with a large enough effect; inconclusive = small, poorly fitted or top-dose-only effect; inactive = no such curve, though single readings can be large or run the other way.
Potency is the fitted concentration of half-maximal effect.

Assay: A quantitative high throughput screen for small molecules that induce DNA re-replication in MCF 10a normal breast cells. Note: nearly all actives have a fitted effect of over 50% in size.
Settings: MCF 10A DNA re-replication, Hoechst nuclear intensity, 48 h; series mostly up to 46.1 µM
With `COc1ccc(CCn2c(=N)c(C(=O)NCc3ccco3)cc3c(=O)n4cccc(C)c4nc32)cc1` the Potency was 18.4 µM (active).
In the case of `OCC1(CCc2ccccc2)CCN(Cc2ccc3nsnc3c2)CC1`, the Potency is reported as “inactive”.
In the case of `O=C(CNC(=O)c1ccc2ccccc2c1)Nc1ncccc1O`, the Potency is reported as “inactive”.
With `COC(=O)c1cc(Oc2ccc(S(=O)(=O)N3CCOCC3)cc2[N+](=O)[O-])cc(C(=O)OC)c1` the Potency was “inactive”.
In the case of `CCOc1ccc(C(=O)NC2CCN(C(=O)Nc3ccccc3OC)CC2)cc1`, the Potency is reported as “inactive”.
With `O=C(CCC(=O)N1CCN(S(=O)(=O)c2ccc(Cl)cc2)CC1)NCc1cccc(C(F)(F)F)c1` the Potency was “inactive”.
In the case of `OCC[C@H]1C[C@@H](O)[C@H](O)[C@]2(OCCCc3ccccc32)O1`, the Potency is reported as “inactive”.
For `Cc1cc2nc(C(F)(F)F)cc(-c3cccs3)n2n1`, the Potency was 0.92 µM (active).
In the case of `COc1cc(C(=O)NCC2(c3ccccc3)CCCC2)ccc1OC(C)C`, the Potency is reported as “inactive”.
In the case of `Cn1c(N)c(C(=O)COC(=O)COc2ccc(Cl)cc2)c(=O)n(C)c1=O`, the Potency is reported as “inactive”.
With `Cn1c(C(=O)NCCCN2CCN(c3cccc(Cl)c3)CC2)cc2c(=O)n(C)c3ccccc3c21` the Potency was 14.6 µM (active).
With `Cc1nc(N)sc1-c1ccccc1` the Potency was “inactive”.
In the case of `O=C1C(=O)N(c2ccccc2)C(c2ccccc2)C1c1ccccc1` (configuration not stated), the Potency is reported as “inactive”.
With `COc1cc2ccccc2cc1C(=O)Nc1ccccc1C` the Potency was “inactive”.
For `O=C1CC[C@@H]2CC3(C[C@@H]4CCN1[C@H]24)Nc1cc([N+](=O)[O-])ccc1NC3=NC1CCCCC1` (some centres not stated), the Potency was “inactive”.
In the case of `Cc1ccc(-n2c(SCC(=O)NCCC3=CCCCC3)nc3n[nH]c(C)c3c2=N)cc1Cl`, the Potency is reported as 16.4 µM (active).
Molecule `CC(C)(C)c1ccc(C(=O)NCC(=O)OCN2C(=O)c3ccccc3C2=O)cc1` has an activity, positive = re-replication of -182% [at 0.0737 µM].
With `Cc1noc(C)c1S(=O)(=O)N(C)C[C@H]1Oc2ccc(NC(=O)C3CC3)cc2C(=O)N([C@H](C)CO)C[C@@H]1C` the Potency was “inactive”.
With `Cc1c[n+]([O-])ccc1[N+](=O)[O-]` the Potency was “inactive”.
In the case of `CCCSc1nc(NCc2ccco2)c2c3c(sc2n1)COC(C)(CC)C3` (configuration not stated), the Potency is reported as 23.1 µM (active).
For `C=CCNC(=O)c1cc2nc(C3CC3)cc(C(F)F)n2n1`, the Potency was “inactive”.
With `Cc1ccc(COC(=O)CN2C(=O)NC3(CCCC3)C2=O)cc1` the Potency was “inactive”.
For `Cc1c(C(=O)N/N=C/c2ccccc2)[nH]c2c([N+](=O)[O-])cccc12`, the Potency was 4.11 µM (active).
For `O=C(Nc1ccccc1)/C(=C/c1ccc([N+](=O)[O-])cc1)NC(=O)c1ccccc1`, the Potency was “inactive”.
With `CC[C@]12c3[nH]c4cc(CCC(=O)N(C)C)ccc4c3CCN1C(=O)[C@@H](CC(=O)NCCCN(C)C)C[C@@H]2C(=O)N1CCN(C(=O)c2ccco2)CC1` the Potency was “inactive”.
For `O=C(Nc1ccnc(-c2ccncc2)n1)c1cccs1`, the Potency was 0.259 µM (active).
In the case of `NC(=S)N/N=C/c1ccc([N+](=O)[O-])cc1`, the Potency is reported as “inactive”.
In the case of `NC(=S)NN=C1CCCC(C(F)(F)F)C1` (configuration not stated), the Potency is reported as “inactive”.
With `COC(=O)[C@]1(Cc2ccccc2)N[C@H](CN(C)S(=O)(=O)c2ccc(OC(F)(F)F)cc2)[C@@H]2C(=O)N(C)C(=O)[C@@H]21` the Potency was “inactive”.
For `CCN(CC)S(=O)(=O)c1cc(C(=O)Nc2cc(S(=O)(=O)N3CCOCC3)ccc2N2CCCC2)ccc1F`, the Potency was “inactive”.
In the case of `CCOC(=O)c1c(C)[nH]c2c1-c1ccccc1C(=O)C2=O`, the Potency is reported as 1.3 µM (active).
In the case of `Cc1c(C(=O)N2CCCc3ccccc32)sc2nc(-c3ccccc3)cn12`, the Potency is reported as “inactive”.
For `COc1ccccc1C1C2=C(COC2=O)Nc2cc3c(cc21)OCO3` (configuration not stated), the Potency was “inactive”.
For `CNC(=O)COC(=O)c1cc(-c2ccc(OC)cc2)nc2ccccc12`, the Potency was “inactive”.
With `COc1ccccc1N1CCN(S(=O)(=O)c2ccc(Cl)cc2)CC1` the Potency was “inactive”.
With `Cc1c(CC(=O)NCCCCCC(=O)O)c(=O)oc2cc3occ(-c4ccccc4)c3cc12` the Potency was “inactive”.
In the case of `COc1ccc(CNC(=O)C[C@H]2C[C@H](C(=O)N3CCOCC3)[C@@]3(C)c4[nH]c5cc(CCC(=O)N(C)C)ccc5c4CCN3C2=O)cc1OC`, the Potency is reported as “inactive”.
In the case of `COc1ccc(CCNC(=O)COC(=O)C2CC2C)cc1` (configuration not stated), the Potency is reported as “inactive”.
With `O=C(CN1C(=O)C2C3CCC(C3)C2C1=O)Oc1ccc2ccccc2c1` (configuration not stated) the Potency was “inactive”.
In the case of `COC(=O)C1=C(C)N(Cc2ccccc2)C(=NCCCOC(C)C)N[C@H]1c1ccccc1`, the Potency is reported as “inactive”.
In the case of `COc1ccc(CN2CN(C(C)C)CSC2=S)cc1`, the Potency is reported as 5.17 µM (active).
For `CCC1=NN2C(=N)/C(=C/c3cc(C)n(-c4ccccc4)c3C)C(=O)N=C2S1`, the Potency was “inactive”.
With `Nc1cc(=O)n(Cc2ccccc2)c(=O)n1Cc1ccccc1` the Potency was “inactive”.
In the case of `COc1ccc(OC(C)C(=O)NCCc2nc3ccccc3[nH]2)cc1` (configuration not stated), the Potency is reported as “inactive”.
For `CCN=C1SC(CC(=O)Nc2ccc(C)cc2)C(=O)N1CC` (configuration not stated), the Potency was “inactive”.
For `Cc1ccc(CC(=O)Nc2ccc(S(=O)(=O)N3CCOCC3)cc2)cc1C`, the Potency was “inactive”.
In the case of `O=C(CCNC(=O)c1ccccc1)Nc1nc2ccccc2s1`, the Potency is reported as “inactive”.
For `CC(=O)c1cccc(OCC(=O)OCC(=O)Nc2cc(S(=O)(=O)N3CCCCC3)ccc2C)c1`, the Potency was “inactive”.
For `CCS(=O)(=O)C1=NSC2=NC(=O)/C(=C\c3ccc(OS(=O)(=O)c4ccccc4)cc3)C(=N)N21`, the Potency was “inactive”.
With `CCc1ccccc1NC(=O)CN(C)C(=O)c1cc(C2CC2)nn1-c1ccccc1` the Potency was “inactive”.
For `COc1ccc(C(=O)C(C)OC(=O)c2cccc(S(=O)(=O)Nc3c(C)n(C)n(-c4ccccc4)c3=O)c2)cc1` (configuration not stated), the Potency was “inactive”.
With `CC(C)c1ccc2c(c1)c(SC(C)(C)C)c(CC(C)(C)C(=O)O)n2Cc1ccc(Cl)cc1` the Potency was 2.91 µM (active).
In the case of `O=C(O)c1ccccc1N=N/C(=N/Nc1cc(S(=O)(=O)O)ccc1O)c1ccccc1`, the Potency is reported as “inactive”.
With `CCOC(=O)c1ccccc1NC(=O)CSc1nc2ccccc2c(=O)[nH]1` the Potency was 18.4 µM (active).
For `CNc1nc(=O)n(C2CCCO2)cc1C` (configuration not stated), the Potency was “inactive”.
In the case of `CCN(CC(=O)Nc1ccc(NC(C)=O)cc1)C(=O)CSC(=S)N1CCCC1`, the Potency is reported as “inactive”.
For `C/C(=C\C(=O)c1cccnc1)Nc1ccc(C)c(C)c1`, the Potency was “inactive”.
For `CCOC(=O)c1cnc(SCC(=O)Nc2ccccc2C(=O)OC)nc1N`, the Potency was “inactive”.
For `Cc1ccc(Nc2nc(-c3ccc(O)cc3O)cs2)nc1`, the Potency was “inactive”.
With `COc1ccccc1C(=O)NCC(=O)OCC(=O)NNC(=O)c1ccc(Br)cc1` the Potency was “inactive”.
With `COc1ccc(/C=C/C(=O)OCC(=O)N2CCN(S(=O)(=O)c3ccc(C)cc3C)CC2)cc1OC` the Potency was “inactive”.
With `S=c1[nH]nc(-c2cccnc2)n1/N=C/C(Cl)=C\c1ccccc1` the Potency was 13 µM (active).
In the case of `CC(C)c1ccc(S(=O)(=O)N2CCN(C(C)C(=O)NC3CCCC3)CC2)cc1` (configuration not stated), the Potency is reported as “inactive”.
With `CC(=O)Nc1ccc(OCC(O)CN2CCN(c3ccccc3Cl)CC2)cc1` (configuration not stated) the Potency was “inactive”.
With `COc1cccc(CNC(C)C(=O)Nc2ccc(S(=O)(=O)N3CCCC3)cc2)c1` (configuration not stated) the Potency was “inactive”.
In the case of `CCCCn1c(=O)c(C(C)=O)c(O)c2ccccc21`, the Potency is reported as “inactive”.
For `O=C(Nc1ccccc1)c1ccc(NC(=O)c2cccs2)cc1`, the Potency was “inactive”.
For `CN(CC(=O)NCCc1ccc(S(N)(=O)=O)cc1)CC(=O)Nc1ccc(Cl)cc1`, the Potency was “inactive”.
With `COc1ccc(CCC(=O)Nc2ccc(Cl)c(S(=O)(=O)N3CCOCC3)c2)cc1OC` the Potency was “inactive”.
With `O=C(Nc1ccc(C(F)(F)F)cc1)c1cccc(-n2cnnn2)c1` the Potency was “inactive”.
In the case of `COC(=O)c1cnc(Nc2cc(C)ccc2OC)c2ccccc12`, the Potency is reported as “inactive”.
With `O=C(CN1C(=O)NC2(CCCCCC2)C1=O)Nc1ccc([N+](=O)[O-])cc1` the Potency was “inactive”.
With `CSc1ncc(Sc2ccccc2)c(C(=O)O)n1` the Potency was “inactive”.
In the case of `CC(C)(C)OC(=O)CNC(=O)c1[nH]cnc1C(=O)N[C@@H](CCCCN)C(=O)OC(C)(C)C`, the Potency is reported as “inactive”.
In the case of `CCOc1ccc(C(=O)CCN2CCOCC2)cc1`, the Potency is reported as 18.4 µM (active).
With `COc1ccc2oc(N)nc2c1` the Potency was “inactive”.
In the case of `COc1ccccc1N1N=C(c2cccs2)CC1c1ccccc1` (configuration not stated), the Potency is reported as “inactive”.
With `CCC(=O)N1CCc2cc(Br)c(S(=O)(=O)NCCN3CCCCC3CC)cc21` (configuration not stated) the Potency was “inactive”.
With `O=C1c2ccccc2C(=O)N1CCCCCCN1C(=O)c2ccccc2C1=O` the Potency was “inactive”.
For `CCOC(=O)c1c(NC(=O)CNC2CCCc3ccccc32)sc(C(N)=O)c1C` (configuration not stated), the Potency was 16.4 µM (active).
For `O=C(COC(=O)c1ccc(Br)o1)NC12CC3CC(CC(C3)C1)C2`, the Potency was “inactive”.
With `CCOC(=O)c1c(-c2ccccc2)oc2cc(Br)c(O)cc12` the Potency was 16.4 µM (active).
In the case of `CC(C#N)(NC(=O)CN1CCN(S(=O)(=O)c2cc(C(F)(F)F)ccc2Cl)CC1)C1CC1` (configuration not stated), the Potency is reported as “inactive”.
In the case of `Cc1csc(NC(=S)Nc2cccc(Cl)c2)n1`, the Potency is reported as 20.6 µM (active).
For `O=C(Nc1ccccc1-c1ccccc1)c1cccs1`, the Potency was “inactive”.
For `O=C(COC(=O)C1CCCO1)Nc1nc(-c2ccc(F)cc2)cs1` (configuration not stated), the Potency was “inactive”.
In the case of `CCOC(=O)C1(Cc2cccc(OC)c2)CCN(Cc2csc(C(C)=O)c2)CC1`, the Potency is reported as 8.2 µM (active).
With `O=C(NNc1ccccc1Cl)C(O)(c1cccc(C(F)(F)F)c1)c1cccc(C(F)(F)F)c1` the Potency was 16.4 µM (active).
With `COc1cccc(/C(C)=N/Nc2ncc(Cl)cc2Cl)c1` the Potency was “inactive”.
For `O=S(=O)(NCCCCCCNS(=O)(=O)c1c(F)cccc1F)c1ccc2c(c1)OCCO2`, the Potency was “inactive”.
In the case of `C/C=C/c1ccc(OCC(=O)OCC(=O)Nc2c(C)nn(-c3ccccc3)c2C)c(OC)c1`, the Potency is reported as “inactive”.
For `O=c1oc2ccccc2cc1-c1csc(Nc2ccc(O)cc2)n1`, the Potency was 14.6 µM (active).
In the case of `O=C(Nc1cc(-c2ccccc2)nn1-c1ccccc1F)c1ccc([N+](=O)[O-])cc1`, the Potency is reported as “inactive”.
In the case of `CCN(CC)c1ccc(/C=N/Nc2nc(C)cc(=O)[nH]2)cc1`, the Potency is reported as “inactive”.
For `Cc1nnc(NC(=O)/C=C/c2ccco2)s1`, the Potency was “inactive”.
For `CCCn1nc(C(=O)OCc2nc(N)nc(Nc3ccccc3C)n2)c2ccccc2c1=O`, the Potency was “inactive”.
For `Cc1ccc(S(=O)(=O)CCC(=O)OCC(=O)N(C)Cc2ccccc2)cc1`, the Potency was “inactive”.
With `O=C(CCNS(=O)(=O)c1ccccc1)NCCCc1ccccc1` the Potency was “inactive”.
With `COc1ccc(C(=O)NC2CCCc3c2cnn3-c2cccc(C)c2C)c(OC)n1` (configuration not stated) the Potency was 18.4 µM (active).
With `O=S1(=O)CCOC[C@H](Cc2ccccc2)N1Cc1ccccc1Br` the Potency was “inactive”.
For `COc1cc(/C=N\Nc2nc(-c3cccs3)c(NC(C)=O)s2)ccc1O`, the Potency was “inactive”.
In the case of `Cc1sc2ncnc(N3CCC(C(=O)Nc4ccc(F)cc4Cl)CC3)c2c1C`, the Potency is reported as “inactive”.
